The campaign covered roughly 5,500 compounds. About 2,000 (36%) were called active. Another 18% or so got no clear call; they are omitted. The list shows a part of the results. Unmarked numbers belong to inactive results. Cut-off read from the data, not from the text of the source: active = normalized growth mostly below about 0.91 (no sharp cut-off); inconclusive = no clear call, values can overlap the other calls; inactive = mostly above about 0.92.
Experiment: chemical genetic growth profiling, strain panel (AID 1159580);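 note: tested at 20 µM; growth read once vehicle control cultures reached saturation at 30 °C; 1 = growth at the plate median or of vehicle wells; lower values mean less growth of the strain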
Settings: S. cerevisiae deletion strains, growth OD
[1] = locus YAL040C, strain CLN3, hits give low values
[2] = locus YCL061C, strain MRC1 (second series), hits give low values
[3] = locus YDR150W, strain NUM1, hits give low values
[4] = locus YDR363W, strain ESC2, hits give low values
[5] = locus YER002W, strain NOP16, hits give low values
[6] = locus YJR075W, strain HOC1, hits give low values
[7] = locus YMR263W, strain SAP30, hits give low values
[8] = locus YNL153C, strain GIM3, hits give low values
[9] = locus YNL175C, strain NOP13, hits give low values
[10] = locus YNL197C, strain WHI3, hits give low values
[11] = locus YNL224C, strain SQS1, hits give low values
[12] = locus YNL322C, strain KRE1, hits give low values
[13] = locus YOR083W, strain WHI5 (second series), hits give low values
[14] = locus YAL013W, strain DEP1, hits give low values
[15] = locus YPL055C, strain LGE1, hits give low values
[16] = locus YPL241C, strain CIN2, hits give low values

## O=C(c1ccc2c(c1)OCCO2)N1CCCCC1
[1]
  normalized growth: 0.989
[2]
  normalized growth: 0.991
[3]
  normalized growth: 1.01
[4]
  normalized growth: 1.06
[5]
  normalized growth: 0.986
Locus YGR229C, strain SMI1, hits give low values
  normalized growth: 1.01
[6]
  normalized growth: 1.03
[7]
  normalized growth: 1
Locus YMR307W, strain GAS1, hits give low values
  normalized growth: 1.01
[8]
  normalized growth: 0.98
[9]
  normalized growth: 0.992
[10]
  normalized growth: 0.976
[11]
  normalized growth: 1
[12]
  normalized growth: 1.02
[13]
  normalized growth: 0.993

## O=C(CCN1CCOCC1)c1ccc2c(c1)OCCO2
[14]
  normalized growth: 0.979
Locus YBR229C, strain ROT2, hits give low values
  normalized growth: 0.982
Locus YCL061C, strain MRC1, hits give low values
  normalized growth: 1.01
Locus YDL101C, strain DUN1, hits give low values
  normalized growth: 1.01
Locus YDL134C, strain PPH21, hits give low values
  normalized growth: 0.836 (active)
[3]
  normalized growth: 1.01
Locus YEL061C, strain CIN8, hits give low values
  normalized growth: 0.694 (active)
Locus YGR078C, strain PAC10, hits give low values
  normalized growth: 0.987
Locus YHR030C, strain SLT2, hits give low values
  normalized growth: 0.51 (active)
Locus YHR087W, strain rtc3, hits give low values
  normalized growth: 0.988
Locus YJR043C, strain POL32, hits give low values
  normalized growth: 0.996
[6]
  normalized growth: 1.01
Locus YLR039C, strain RIC1, hits give low values
  normalized growth: 0.637 (active)
Locus YLR058C, strain SHM2 (second series), hits give low values
  normalized growth: 0.989
Locus YLR085C, strain ARP6, hits give low values
  normalized growth: 0.259 (active)
Locus YLR262C, strain YPT6, hits give low values
  normalized growth: 0.703 (active)
Locus YML094W, strain GIM5, hits give low values
  normalized growth: 0.802 (active)
Locus YMR219W, strain ESC1, hits give low values
  normalized growth: 0.99
[7]
  normalized growth: 1
[8]
  normalized growth: 1.03
Locus YNL298W, strain CLA4 (second series), hits give low values
  normalized growth: 0.852
[12]
  normalized growth: 0.968
Locus YNR030W, strain Alg12, hits give low values
  normalized growth: 0.787 (active)
Locus YOL006C, strain TOP1, hits give low values
  normalized growth: 0.708 (active)
[15]
  normalized growth: 0.982
[16]
  normalized growth: 0.769 (active)
Locus YPR135W, strain CTF4, hits give low values
  normalized growth: 0.737

## O=C(OCCN1CCOCC1)C1(c2ccccc2)CCCCC1
[14]
  normalized growth: 1.07
[1]
  normalized growth: 1.01
[2]
  normalized growth: 1
[3]
  normalized growth: 1.01
[4]
  normalized growth: 1
[5]
  normalized growth: 1.01
[9]
  normalized growth: 1.01
[10]
  normalized growth: 0.999
[11]
  normalized growth: 0.996
[12]
  normalized growth: 1.01
[13]
  normalized growth: 1
[15]
  normalized growth: 1.02
[16]
  normalized growth: 0.999

— PubChem BioAssay AID1159580 (chemical genetic matrix, 2015)
